This is an account of results in PubChem BioAssay AID720509 (The Scripps Research Institute Molecular Screening Center, 2013).

Structures are written as SMILES. About 760 (0.21%) of roughly 370,000 compounds were called active.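 Rule for the calls: active = inhibition above a per-campaign cutoff: mean of compounds within control limits plus 3 SD (cut at about 15% in these data); inactive = the rest.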 Only a selection was taken, and actives are over-represented in it overall.

Sequence of Fibrinogen beta chain (Homo sapiens) (P02675 whole entry, looked up): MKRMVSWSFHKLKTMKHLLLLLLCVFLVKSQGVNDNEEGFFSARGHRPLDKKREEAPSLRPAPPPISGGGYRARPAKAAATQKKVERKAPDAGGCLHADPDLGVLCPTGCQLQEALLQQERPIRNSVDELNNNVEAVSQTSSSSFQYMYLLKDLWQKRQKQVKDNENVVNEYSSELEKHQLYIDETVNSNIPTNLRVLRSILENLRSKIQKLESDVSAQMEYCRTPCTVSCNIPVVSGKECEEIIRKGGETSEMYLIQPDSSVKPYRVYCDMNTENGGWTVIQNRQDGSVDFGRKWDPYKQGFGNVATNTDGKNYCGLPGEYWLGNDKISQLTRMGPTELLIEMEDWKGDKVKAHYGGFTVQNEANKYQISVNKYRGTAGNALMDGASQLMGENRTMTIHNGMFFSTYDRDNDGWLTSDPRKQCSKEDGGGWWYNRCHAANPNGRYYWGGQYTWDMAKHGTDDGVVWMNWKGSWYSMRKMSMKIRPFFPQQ

The assay has as its target Fibrinogen beta chain (Homo sapiens) (UniProt P02675). Description: small molecules displacing Tn6 from DD(E) complex – biochemical, fluorescence polarization, human fibrin, Tn6 probe, primary screen (AID 720509).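 Note: 0% = median of all compound wells on the plate and 100% = blocking peptide control.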 As to conditions: Fibrin DD(E) TRITC-Tn6 fluorescence polarization displacement; at 8.3 µM; active compounds read high.
Usually inhibition stands for the relative decrease from the control value, in per cent. In the case of `Cc1cc(C)c2nc(N3CCC(C(=O)NCCN4CCOCC4)CC3)sc2c1`, the inhibition was -1.61% (inactive).
On to `CN(C)CCCn1c(N)c(C#N)c2nc(C#N)c(C#N)nc21`, for which the inhibition is 15.8% (active).
Take `CC(C)(C)OC(=O)C[C@@H]1C/C=C\C[C@@H](CC(=O)N[C@@H](CO)Cc2ccccc2)C(=O)N2CCC[C@H]2COC1=O`: the inhibition was -2.9% (inactive).
For the compound `COCCN(Cc1nc(-c2ccc(C(F)(F)F)cc2)no1)C(C)C`, the inhibition is -5.72% (inactive).
Turning to `Cc1ccc(-c2nc(C)sc2CC(=O)OCC(=O)Nc2c(F)cccc2F)cc1`, the inhibition is 4.3% (inactive).
For the compound `O=C(NCc1nnc(SCC(=O)N2CCCCCC2)o1)c1ccc(F)cc1`, the inhibition is 4% (inactive).
As for `Cc1ccccc1OCC(=O)Nc1nnc(S(=O)(=O)N2CCCC2)s1`, the figure is 3.91% (inactive); as for `COc1ccc(C2/C=C\CN(S(=O)(=O)c3cccs3)CC(=O)N2Cc2ccc(F)cc2)cc1` (centres undefined), -0.69% (inactive).
Regarding `O=C(c1c(F)cccc1F)N1CCN(c2ncc(Br)cn2)CC1`, the inhibition is -1.65% (inactive).
As to `Cc1ccc(S(=O)(=O)NCC(=O)NNC(=O)c2ccc(Br)cc2)cc1C`, the inhibition was 0.07% (inactive).
In the case of `O=[N+]([O-])c1ccccc1N/N=C1\CCc2ccccc21`, the inhibition was -1.87% (inactive).
Consider `Cc1ccccc1N(C(=O)Cc1cccs1)C(C(=O)NC1CCCCC1)c1cn(C)nc1C` (centres undefined), for which the inhibition was -5.36% (inactive).
As for `CCOc1ccc(C(=O)Nc2cc(Cl)ccc2-n2cncn2)cc1OC`, the inhibition was 2.72% (inactive).
The same measure for `O=c1[nH]n(-c2ccc([N+](=O)[O-])cc2)c(=O)c2ccccc12`: 27.3% (active).
As for `C[C@@H]1ON(C)[C@H]2C[C@H]3c4cc(N5CCN(C)CC5)ccc4CCN3C(=O)[C@@H]12`, the figure is -3.94% (inactive); as for `O=C(NCC1CCCO1)c1ccccc1-c1nc(-c2ccccc2Cl)no1` (centres undefined), 8.29% (inactive).
For the compound `CN1CCN(S(=O)(=O)c2ccc(Nc3ccc(F)cc3)nc2)CC1`, the inhibition is -3.71% (inactive).
`COc1ccc(-c2c(C)nn3c(N4CCC(C(=O)N5CCCCC5)CC4)cc(C)nc23)cc1OC`: the inhibition was -3.53% (inactive).
The same measure for `O=C(NCCCNc1ccc([N+](=O)[O-])cc1Cl)c1ccccc1F`: 0.76% (inactive).
Regarding `O=C(C(NS(=O)(=O)c1cccc2nsnc12)c1ccccc1)N1CCN(c2ccccc2)CC1` (centres undefined), the inhibition was 8.08% (inactive).
The same measure for `CN(C)c1cccc(NC(=O)c2ccc(-c3ccc(F)c(F)c3)c3ccoc23)c1`: -0.65% (inactive); for `Cc1cc(=O)oc(C)c1C(=O)Nc1cnc2ccccc2c1`: -3.11% (inactive); for `COc1ccc(Nc2nc(-c3ccccc3)cs2)cc1`: 16.7% (active).
As to `C[C@@H]1CN([C@H](C)CO)S(=O)(=O)c2ccc(C#CC3CCCCC3)cc2O[C@H]1CN(C)C(=O)Cc1ccncc1`, the inhibition was 2.11% (inactive).
The same measure for `CCCC1(C(=O)OCC)NC(c2ccc(N(C)C)cc2)C2C(=O)N(c3ccc4c(c3)OCCO4)C(=O)C21` (centres undefined): -9.09% (inactive); for `Cc1nnc2n1N=C(c1ccc3c(c1)NC(=O)CO3)CS2`: 0.86% (inactive).
The same measure for `Cc1ccc(NC(=O)C(C)Sc2nnc(C3CC3)n2C2CC2)cc1S(=O)(=O)N1CCOCC1` (centres undefined): -3.46% (inactive); for `CC(C)N(c1ccccc1)c1ncnc(NCCC(=O)O)c1[N+](=O)[O-]`: 0.23% (inactive).
As for `Cc1cccc(N(C(=O)c2csnn2)C(C(=O)NCc2ccccc2)c2ccncc2)c1` (centres undefined), the inhibition is 1% (inactive).
As for `O=C(CN1C(=O)CSC1=O)N1CCCC(Nc2ccc(F)cc2)C1` (centres undefined), the figure is -6.4% (inactive); as for `N#Cc1ccc(S(=O)(=O)NCC(=O)OCC(=O)NCCc2ccccc2)cc1`, -8.48% (inactive).
For `O=S(=O)(Nc1ccc(-n2cnnn2)cc1)c1ccc(Cl)cc1`, the inhibition was -1.46% (inactive).
The same measure for `O=C(Nc1nsc(-c2ccccc2)n1)c1ccncc1`: 1.55% (inactive); for `COC(=O)[C@@H]1CCCN1C(=O)c1cc(COc2cccc3cccnc23)on1`: 7.18% (inactive).
The same measure for `COC(=O)C1=C(C)NC(=S)NC1c1ccc(OC)cc1` (centres undefined): 0.81% (inactive); for `COC(=O)C1=C(C)N(c2ccc(C)cc2)/C(=C/c2ccc(O)cc2)C1=O`: 1.49% (inactive); for `Cc1oc2nc(SCC(=O)NCc3cccnc3)nc(N)c2c1C`: 7.93% (inactive).
The same measure for `Cc1cccc(NS(=O)(=O)c2cc(Cl)ccc2Cl)n1`: 1.49% (inactive).
Regarding `COC(=O)[C@]12C[C@H](CC(=O)NCc3cccc(C(F)(F)F)c3)C(=O)N(Cc3ccc4c(c3)OCO4)C1=C[C@H](COCc1ccccc1)O[C@@H]2C`, the inhibition is -3.35% (inactive).
As for `Cc1noc(C)c1CSCC(=O)Nc1ccc(Br)cc1Cl`, the figure is -5.8% (inactive).
As to `O=C1CCc2cc(S(=O)(=O)N3CCC(C(=O)NCc4ccccc4Cl)CC3)ccc2N1`, the inhibition is -0.95% (inactive).
With `O=C(NCC(F)(F)F)c1ccc(S(=O)(=O)NCCc2ccc3c(c2)OCCO3)cc1`, the inhibition was 0.28% (inactive).
As for `CCc1ccc(NC(=O)CN2CCC(C(=O)c3ccc(OC)cc3)CC2)cc1`, the figure is 3.02% (inactive); as for `O=c1c2ccccc2nc2n1C(CSCc1cccc(C(F)(F)F)c1)CS2` (centres undefined), 2.51% (inactive).
The same measure for `Cc1ccc(S(=O)(=O)NC2(C(F)(F)F)NC(=O)N(CCc3ccccc3)C2=O)cc1` (centres undefined): 1.91% (inactive); for `Cc1ccc(OCCNC(=O)c2cccc(S(=O)(=O)N3CCN(Cc4ccccc4)CC3)c2)cc1`: 4.41% (inactive); for `Cc1ccc(-c2nc(C)sc2CC(=O)O)cc1`: 16.2% (active).
With `CCOC(=O)C1CCCN(Cc2nc(N)nc(Nc3ccc(C)cc3)n2)C1` (centres undefined), the inhibition is -3.73% (inactive).
The same measure for `CSC1=NN(c2ccccc2)CN(c2ccccc2)N1C`: -0.87% (inactive).
Consider `COc1ccc(S(=O)(=O)N(CCCN2CCCC2=O)Cc2cc3c(C)ccc(C)c3[nH]c2=O)cc1`, for which the inhibition is -7.91% (inactive).
As for `COc1ccc(C)cc1NC(=S)Nc1ccccc1SC`, the figure is -8.72% (inactive); as for `Cn1cc(-c2ccccc2)cc(C#N)c1=O`, -5.81% (inactive); as for `C=CCNC(=S)N1CCN(CCN=Cc2c(C)[nH]n(-c3ccc([N+](=O)[O-])cc3)c2=O)CC1`, -4.37% (inactive).
The same measure for `COc1ccc(CCNC(=O)C(=O)NCC2CCCN2S(=O)(=O)c2cccs2)cc1OC` (centres undefined): -8.21% (inactive).
As for `O=C(Nc1ccc(Cl)cc1)Nc1ccc(Oc2cccnc2)nc1`, the figure is -12.2% (inactive); as for `CCOC(=O)N1CCC(NC(=O)C(NS(=O)(=O)c2ccc3c(c2)CCN3C(=O)CC)C(C)C)CC1` (centres undefined), 0.83% (inactive).
Take `Cc1cc(=O)oc(C)c1C(=O)NCCN(C)Cc1ccccc1`: the inhibition was -1.95% (inactive).
As for `CC(C)CCNC(=O)CC1C(=O)N(Cc2ccccc2)C(C)c2nc3ccccc3n21` (centres undefined), the figure is 5.33% (inactive).
Regarding `COc1ccc2c(c1)c1ncn(Cc3ccccn3)c(=O)c1n2C`, the inhibition was -7.12% (inactive).
The same measure for `COC(C/C=C/C(=O)[C@@H](C)OCc1ccccc1)OC`: 5.15% (inactive); for `Cn1ccc(=Nc2ccc(NC(=O)c3ccc(N=c4ccn(C)c5ccc([N+](=O)[O-])cc45)cc3)cc2)cc1`: -6.27% (inactive); for `CN1CCN(C(=O)c2ccc(-c3cc4nc(NCc5cccnc5)n(C)c(=O)c4s3)cc2)CC1`: -11.9% (inactive).
The same measure for `O=C(COC(=O)c1ccc(F)cc1F)Nc1ncccn1`: 2.94% (inactive); for `CSc1ccccc1NC(=O)c1cnc2sc(C)cn2c1=O`: 7.27% (inactive); for `COc1cccc(NC(=O)Cn2c3ccc(F)cc3c3nc4n(c(=O)c32)CCS4)c1`: -7.55% (inactive).
As for `Cc1c(C(=O)NCCCc2ccccc2)cccc1[N+](=O)[O-]`, the figure is 7.53% (inactive); as for `Cc1ccc(NC(=O)CN2CCc3ccccc3C2)cc1`, 15.8% (active); as for `COc1ccc(-n2cnnc2SCC(=O)Nc2cccc(S(N)(=O)=O)c2)cc1`, 11.3% (inactive).
With `Cc1cc(-c2nnc(SCC(=O)Nc3ccc(S(N)(=O)=O)cc3)n2N)n[nH]1`, the inhibition is -3.55% (inactive).
The same measure for `Cc1cc2cc(CNC(=O)c3cccs3)ccc2[nH]1`: -2.34% (inactive); for `O=C(CSc1n[nH]c(-c2cccnc2)n1)Nc1ccnc2ccccc12`: -0.07% (inactive).
As for `CCOC(=O)C(C)Oc1cccc2c(=O)n(CC(=O)N3CCc4ccccc43)ccc12` (centres undefined), the figure is -1.79% (inactive).
As for `COc1ccc(NC(=S)N2N=CCC2c2ccccc2)cc1` (centres undefined), the inhibition was 4.08% (inactive).
As to `CC(C)Nc1ccc(-n2nc3ccccc3[n+]2[O-])cc1`, the inhibition is -1.03% (inactive).
As for `O=C(OCc1cc(=O)n2ccsc2n1)C1(c2ccc(Cl)cc2)CC1`, the inhibition is 4.84% (inactive).
The same measure for `CC(=O)n1cc([C@@H]2C=C(C(=O)N3CCN(Cc4ccc5c(c4)OCO5)CC3)O[C@H](OCc3ccc(CO)cc3)C2)c2ccccc21`: 3.52% (inactive); for `CC(=O)N/C(=C\c1ccc(F)cc1)C(=O)NC(Cc1ccccc1)C(=O)O` (centres undefined): 2.99% (inactive).
The same measure for `Cc1nn(C)cc1N1C(=O)c2cccc3c(N)ccc(c23)C1=O`: 19.6% (active).
The same measure for `N=c1n(Cc2ccc(Cl)cc2)c2ccccc2n1CC(O)c1ccco1` (centres undefined): 0.26% (inactive); for `O=S(=O)(NCc1ccccc1Cl)c1cnc[nH]1`: -4.95% (inactive).
As for `O=C(CC(NC(=O)c1ccccc1)c1ccccc1)Nc1ccc(F)c(F)c1` (centres undefined), the inhibition is 6.57% (inactive).
The same measure for `CC1(C)C(C=C(Cl)Cl)C1C(=O)NC(O)C(=O)c1ccccc1` (centres undefined): 14.5% (inactive).
With `Cc1ccc(C)c(C(C)NC(=O)C2CCCO2)c1` (centres undefined), the inhibition is 0.84% (inactive).
As for `COc1ccc(S(=O)(=O)NC(CC(=O)NCc2ccccc2OC)c2ccco2)cc1` (centres undefined), the inhibition is 2.08% (inactive).
`Cc1cccc(C)c1N1CCN(S(=O)(=O)N2CCOCC2)CC1`: the inhibition is -1.95% (inactive).
For `CCN(CC)C(=O)CC[C@@H]1CC[C@]2(CCCN(S(=O)(=O)C3CCCCC3)C2)O1`, the inhibition was -5.4% (inactive).
`Cc1cc2nc3c(=O)[nH]c(=O)nc-3n(C[C@H](O)[C@H](O)[C@H](O)CO)c2cc1C`: the inhibition is 16.3% (active).
As for `CC(C)NC(=O)c1ccccc1S(=O)c1ccccc1C#N` (centres undefined), the figure is -6.4% (inactive).
As for `CC(C)c1cc(NCc2ccccn2)n2c(nc3ccccc32)c1C#N`, the figure is 5.58% (inactive).
